Screening data as filed in PubChem BioAssay.
Sampled rows, rich in hits. Any-hit rate of the full collection: about 8.9%.
KB-3-1 cytotox – qHTS assay for MDR1-selective chemotherapeutics: Primary screen using the parental adenocarcinoma cell KB-3-1; KB-3-1 viability, CellTiter-Glo ATP luminescence, 72 h; Potency, µM (titrated, usually from 46.1 µM), hits mostly cytotoxic; 400,000 compounds, 1.4% hits; further: potency means the concentration at half of the fitted maximal effect; on the % scale 0 is the no-effect control and ±100 the full control effect; nearly all actives have a fitted effect of over 60% in size
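KB-3-1 parental drug-naive adenocarcinoma cells in DMEM/10% FBS, incubated 72 h at 37 C with pin-transferred compounds across a concentration series. Viability by CellTiter-Glo luminescence; concentration-response curves fitted after normalization.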
KB-V1 cytotox – qHTS assay for MDR1-selective chemotherapeutics: Primary screen using the drug-selected MDR subline cells KB-V1. KB-V1 MDR cells viability, CellTiter-Glo, 72 h. Potency, µM (highest dose often 46.1 µM), most hits filed as cytotoxic. 400,000 compounds, 3.4% hits. AID 1347076, 2019; further: potency means the concentration at half of the fitted maximal effect; on the % scale 0 is the no-effect control and ±100 the full control effect; nearly all actives have a fitted effect of over 60% in size
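Drug-selected KB-V1 cells, grown in DMEM lacking phenol red with 10% FBS, receive compound titrations; after three days at 37 degrees C, surviving cell ATP is quantified by CellTiter-Glo luminescence and responses normalized and curve-fitted.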
SW480 rereplic – A quantitative high throughput screen for small molecules that induce DNA re-replication in SW480 colon adenocarcinoma cells; AID 624297, 2012; SW480 DNA re-replication, Hoechst DNA content imaging, 48 h; Potency, µM (highest dose often 46.1 µM), for the others: at the top dose re-replication activation, actives largely listed as activators; 340,000 compounds, 1.8% hits; further: potency means the concentration at half of the fitted maximal effect; % of control where 0% means no effect; nearly all actives have a fitted effect of over 55% in size
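Hoechst fluorescence of nuclei (405 nm excitation, 500-530 nm emission) measured by plate-scanning imager after 48 hr compound exposure at 37 C; re-replication scored as increased number of nuclei with elevated intensity.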
D3 ag – qHTS of D3 Dopamine Receptor Agonist: qHTS | D(3) dopamine receptor (Homo sapiens), P35462 | D3R DiscoveRx beta-arrestin cells, luminescence, 90 min | max activation, % | 410,000 compounds, 0.58% hits; in the data active means max activation above about 30%; further: 0% is about no effect
Target sequence (P35462 whole entry, looked up): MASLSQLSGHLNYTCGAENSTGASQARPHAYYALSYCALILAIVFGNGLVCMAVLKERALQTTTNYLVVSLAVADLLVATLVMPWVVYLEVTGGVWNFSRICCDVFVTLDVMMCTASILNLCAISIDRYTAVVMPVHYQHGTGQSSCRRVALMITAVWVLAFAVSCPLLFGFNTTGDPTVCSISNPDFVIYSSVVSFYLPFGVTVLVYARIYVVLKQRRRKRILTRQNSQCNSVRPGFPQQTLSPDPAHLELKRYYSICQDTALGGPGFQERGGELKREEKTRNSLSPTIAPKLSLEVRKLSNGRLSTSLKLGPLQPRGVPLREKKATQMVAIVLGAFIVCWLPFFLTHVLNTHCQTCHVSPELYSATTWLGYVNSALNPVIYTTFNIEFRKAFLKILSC
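Agonist mode: compounds and dopamine controls were applied to plated cells for 90 min at 37 degrees C after an overnight attachment at 1500 cells/well. Luminescent read-out followed 30 - 60 minutes at room temperature with DiscoveRx detection reagent.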
MCF10A rereplic – A quantitative high throughput screen for small molecules that induce DNA re-replication in MCF 10a normal breast cells. Potency, µM (series often up to 46.1 µM), for the others: at the top dose activity, positive = re-replication, usual class: activators. MCF 10A DNA re-replication, Hoechst nuclear intensity, 48 h. 350,000 compounds, 2.9% hits. AID 624296, 2012; further: potency means the concentration at half of the fitted maximal effect; % of control where 0% means no effect; nearly all actives have a fitted effect of over 50% in size
DRD3 antagonist – qHTS of D3 Dopamine Receptor Antagonist: qHTS. D(3) dopamine receptor (Homo sapiens), P35462. D3R cells, DiscoveRx beta-arrestin luminescence, antagonist mode; hits give low values. max response, negative = inhibition, %. 360,000 compounds, 2.5% hits; in the data active means max response below about -50%; inconclusive means no clear call, values can overlap the other calls; further: on the % scale 0 is the no-effect control and ±100 the full control effect
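Cells expressing the human receptor were seeded at 1500 cells/well, incubated overnight at 37 degrees C in 5% CO2, then exposed to library compounds with dopamine controls for 90 minutes at 37 degrees C before luminescent detection.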
An asterisk follows results filed as active; i = inactive; ? = inconclusive; · = no result given; [ ] = remark or other dose. Unless noted, the call rests on the fitted dose curve; in most records, active means well fitted curve in the direction sought with a large enough effect; inconclusive means small, poorly fitted or top-dose-only effect, or another doubt; inactive means no such curve, though single readings can be large; an effect the other way counts as inactive or inconclusive.

SMILES | KB-3-1 cytotox | KB-V1 cytotox | SW480 rereplic | D3 ag | MCF10A rereplic | DRD3 antagonist
O=C(OCc1nc2ccc(Cl)cc2n1CCO)c1ccccc1C(=O)c1ccccc1 | i | 16µM* | 2% | 4 | -2% | 10
COc1ccccc1NC(=O)CSc1nnc(-c2ccccn2)n1Cc1ccco1 | i | ? | ? | -8 | -182%[0.0737 µM] | 2
COc1ccc(/C=C2\SC(=S)N(CC(=O)N(C)C3CCS(=O)(=O)C3)C2=O)cc1 (configuration not stated) | i | i | ? | 6 | 21µM* | 11
COc1cccc(C(C)(O)c2nc(-c3ccoc3)cs2)c1 (configuration not stated) | i | i | · | -9 | · | -95*
O=S(=O)(c1ccc(SCCOc2ccc(Cl)cc2)nc1)N1CCCC1 | ? | ? | -35% | -6 | 2% | ?
O=C(Cn1cc(COc2ccc(Cl)c(Cl)c2)nn1)NS(=O)(=O)c1ccccc1C(F)(F)F | i | i | · | -5 | · | -67*
CN(C)CCCN1C(=O)c2cccc3c([N+](=O)[O-])ccc(c23)C1=O | 23µM* | ? | 5.8µM* | -5 | 5.8µM* | -24
C[C@H]1C(c2ccc(F)cc2)=NN(c2ccccc2)[C@@H]1CO | i | i | 5.2µM* | 35* | 10µM* | 10
CCn1c(=O)c(NC(=O)c2ccccc2)c2n(c1=S)CCCCC2 | i | i | -1% | -7 | 0% | 0
CC(=O)Nc1ccc(S(=O)(=O)c2c(N)n(CCN3CCOCC3)c3nc4ccccc4nc23)cc1 | i | i | -1% | 3 | 10% | ?
Cc1cccc(Cn2c(=O)n(-c3ccc(CC(=O)NCc4ccco4)cc3)c(=O)c3sccc32)c1 | 23µM* | ? | ? | -9 | ? | ?
O=C(Cc1cccc2ccccc12)N/N=C/c1ccc2cccc(O)c2n1 | i | ? | 11% | -26 | ? | -56*
Cc1c(CN(C)C)c2c(n1Cc1ccccc1)C(=O)c1ccc(Br)cc1-2 | ? | 23µM* | ? | -4 | ? | ?
COc1cc(OC)cc(C(=O)N[C@H](C(=O)OCC(=O)Nc2ccc(C)cc2C)C(C)C)c1 | ? | i | 6% | 3 | 14% | 6
C=CCSC(=C(C#N)C#N)c1cc2c([nH]1)CCCC2 | 18µM* | ? | ? | -10 | ? | -26
Cn1cnc([N+](=O)[O-])c1Sc1ccc(Br)cc1 | i | i | ? | 0 | 6.5µM* | -2
COc1cc(OC)c(Nc2cc(C)nc3ncnn23)cc1Cl | i | i | · | -7 | · | ·
COc1ccc(-c2ccc(C#N)c(SCC(=O)Nc3sc4c(c3C#N)CCC4)n2)cc1 | i | i | 3.3µM* | 2 | ? | -17
C=CC[C@@H](CC(=O)N(CCO)Cc1ccccc1)C(=O)N[C@@H](C)COC(=O)[C@@H](CC=C)CC(=O)OC(C)(C)C | i | i | -13% | 4 | 2% | 17
Cn1c(=O)cc(SCC(=O)NCc2ccc(F)cc2)c2ccccc21 | ? | i | 15% | 10 | 15µM* | 6
COc1ccc2[nH]c3c(c2c1)CCN1C(=O)C(CC(=O)NCc2ccco2)C[C@H](C(=O)N2CCCCC2)[C@@]31C (some centres not stated) | i | ? | 18µM* | -8 | 4% | 3
CCOC(=O)N1CCC(NC(=O)c2ccc3c(c2)N(Cc2cc(C)ccc2C)C(=O)c2ccccc2S3=O)CC1 (configuration not stated) | ? | ? | · | 4 | · | ·
COc1cc(OC)cc(-c2c(-c3cccs3)c3cc(-c4ccn[nH]4)ccc3n2C)c1 | ? | i | -6% | 37* | 25% | 32
CCc1cc(C(=O)N/N=C/c2ccc(O)cc2)c2ccccc2n1 | ? | i | ? | -10 | 23µM* | -9
Cc1cccc(NC(=O)c2sc(-n3nc(C)c(CCC(C)C)c3C)nc2C)c1 | i | i | · | 2 | · | ·
SMILES | KB-3-1 cytotox | KB-V1 cytotox | SW480 rereplic | D3 ag | MCF10A rereplic | DRD3 antagonist
CCc1nc(Cl)c(C#N)c2c1CSC(C)(C)C2 | i | i | ? | 2 | 0% | 8
O=C(C1CCN(S(=O)(=O)N2CCC3(CC2)OCCO3)CC1)N1CCc2ccccc2C1 | i | 9.2µM* | -7% | 2 | -4% | 6
CC(C)n1c(=O)c2oc3ccccc3c2n(CC(=O)Nc2ccccc2Cl)c1=O | i | i | · | 1 | · | ·
COc1ccc(C=CC(=O)c2ccc([N+](=O)[O-])cc2)cc1 | i | i | -3% | 4 | -8% | -8
Cc1cc(C(=O)COC(=O)c2ccc(O)cc2O)c(C)n1-c1ccc(OC(F)F)cc1 | 16µM* | ? | 0% | 21 | ? | 24
CN1CCN(C2=C(Cl)C(=O)N(CCc3ccccc3)C2=O)CC1 | i | i | 1% | -6 | 13% | -71*
CC1CCN(S(=O)(=O)c2ccc3c(c2)c(=O)c(C(=O)NCc2ccco2)cn3C)CC1 | ? | 9.2µM* | 4% | -12 | 12% | -19
Cc1cc(=O)[nH]c(SCc2csc(-c3ccccc3)n2)n1 | i | 23µM* | -60% | 3 | 10% | 5
COc1ccc(S(=O)(=O)N2CN(Cc3ccco3)c3nc4ccccc4nc32)cc1 | i | 5.8µM* | ? | -23 | 0% | 18
O=C(NCCCN1CCCC1=O)C1CCC(CNS(=O)(=O)c2ccc(Cl)cc2)CC1 (configuration not stated) | i | i | -3% | 1 | 7% | 0
S=c1[nH]nc(-c2ccccc2)n1/N=C/c1ccc(-c2ccccc2Cl)o1 | i | 13µM* | 1% | 4 | 8.2µM* | ?
O=C(CCn1c(=O)oc2ccccc21)NCCCN1CCOCC1 | i | ? | -10% | 2 | -7% | 11
COc1cc(/C=C2\SC(=Nc3ccccc3OC)NC2=O)ccc1O | 18µM* | ? | 21µM* | 23 | 8.2µM* | 9
COc1cccc(N2CCN(C(=O)c3ccc(CS(=O)Cc4ccccc4Cl)o3)CC2)c1 (configuration not stated) | i | i | -7% | -8 | 24% | 12
O=C(NCCCN1CCN(CCCNC(=O)c2ccccc2F)CC1)c1ccccc1F | i | i | 7.3µM* | -2 | 19% | -51*
Cc1ccc(NC(=O)CN(C)S(=O)(=O)c2ccc3c(c2)CCC(=O)N3)c(C)c1 | ? | i | · | 0 | · | ·
O=C(NCCNC1CCC(c2ccccc2)CC1)c1ccc(F)cc1 (configuration not stated) | i | ? | 14% | -35 | 1% | -92*
